The results in this text go back to PubChem BioAssay AID1224852 (National Center for Advancing Translational Sciences (NCATS), 2016).

Structures are written as SMILES. Inconclusive results are not listed. A number with no mark means an inactive call. The call rests on the fitted dose curve; in most records, active means well fitted curve in the direction sought with a large enough effect (not every such curve was filed as active); inconclusive means small, poorly fitted or top-dose-only effect, or effect the other way, or another doubt; inactive means no such curve, though single readings can be large or run the other way.

This assay is described as follows: Cell viability assay for measurement of the protective activity of small molecules against cell death caused by Zika virus infection in human neural progenitor cells (hNPCs).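 Further: 0% = ZIKV-infected cells without compound and 100% = uninfected cells.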 The note with it: hNPC ZIKV-induced death protection, ATP luminescence, 72 h; series mostly up to 46.1 µM; protection, negative = more death: at the top concentration. An outline of the steps:
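Luminescent ATP content after 72 h ZIKV infection (2 FFU/cell) of hNPCs, compounds added 1 h before virus. Protection expressed as percent inhibition of the infection-induced drop in cell viability.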
Regarding `CN(C)c1ccc(/C=C2\C(=O)Nc3ccccc32)cc1`, the “protection, negative = more death” value was -52.9%. As to `Nc1ncnc2c1ncn2[C@@H]1O[C@@H](CO)[C@H](O)[C@H]1O`, the “protection, negative = more death” value is -14.4% [at 23.8 µM]. Regarding `Cc1nc(N)sc1-c1ccnc(Nc2ccc(N3CCOCC3)cc2)n1`, the “protection, negative = more death” value is -31.2%.

As to `O=c1c(-c2ccc(O)cc2)coc2cc(OC3O[C@H](CO)[C@H](O)[C@H](O)[C@H]3O)cc(O)c12` (stereo partly specified), the “protection, negative = more death” value is -70.7%. Consider `CC=CC[C@@H](C)C(=O)[C@H]1C(=O)N[C@@H](C(C)C)C(=O)N(C)CC(=O)N(C)[C@@H](CC(C)C)C(=O)N[C@@H](C(C)C)C(=O)N(C)[C@@H](CC(C)C)C(=O)N[C@@H](C)C(=O)N[C@H](C)C(=O)N(C)[C@@H](CC(C)C)C(=O)N(C)[C@@H](CC(C)C)C(=O)N(C)[C@@H](C(C)C)C(=O)N1C`, for which the “protection, negative = more death” value was -38.7%.

As to `O=C(Nc1ncc([N+](=O)[O-])s1)c1cccs1`, the “protection, negative = more death” value is -40.1%. The result for `Nc1ccc(O)c(C(=O)O)c1` reads -0.677%; that for `COc1ccc(C=CC(=O)Nc2ccccc2C(=O)O)cc1OC`, -50%; that for `COc1ccnc2c1CCCCC2S(=O)c1nc2ccccc2[nH]1` (stereo unspecified), -42.6%.

For the compound `CC(C)(C)OC(=O)CN(Cc1ccc(Cl)cc1)Cc1ccc([N+](=O)[O-])s1`, the “protection, negative = more death” value was -60.6% [at 88.3 µM]. The result for `Nc1ccc(N=Nc2ccccc2)c(N)n1` reads -38.4%; that for `O=C(Nc1ccc([N+](=O)[O-])cc1Cl)c1cc(Cl)ccc1O`, -78.3%; that for `COc1cc(NC(C)CCCN)c2ncccc2c1` (stereo unspecified), -55.6%. For `O=C(C=CC=Cc1ccc2c(c1)OCO2)N1CCCCC1`, the “protection, negative = more death” value was -34.5%. In the case of `c1ccc(CCNc2nc(-c3ccccc3)cs2)cc1` it was -7.96%. In the case of `O=C(O)CCC(=O)c1ccc(-c2ccccc2)cc1`, the “protection, negative = more death” value was 0.919%.
